Molecules are shown by their SMILES. About 8,600 (12%) of roughly 69,000 compounds showed an effect of 50% or more. Only a selection was taken, and strong results are over-represented in it overall.

For this assay, the system named is Plasmodium berghei. Nature of the assay: Screen against P. berghei liver stage (PbLuc), transformed with Luciferase, at 10uM. The note with it: tested at 10 uM. The class given is functional, HepG2.
With `COc1cc(F)c(-n2cnc(CCNC(C)=O)c2)cc1F`, the INHIBITION worked out at 4.1%.

With `O=C(NCc1cccnc1N1CCc2ccccc2C1)c1cnc[nH]1`, the INHIBITION is -11.6%.

As for `c1ccc(CN2CCC3(CC2)CN(c2ccccn2)CCO3)nc1`, the INHIBITION is listed as -6.97%.

Turning to `CC[C@@H](c1ccccc1)n1c(CCN)n[nH]c1=O`, the INHIBITION is 39%.

With `Cc1cccc(C(=O)N2Cc3ccccc3C3(CCN(C)CC3)C2)n1`, the INHIBITION is 36.9%.

Take `CC(Cn1cncn1)NCc1csc2c1CCCC2` (configuration not stated): the INHIBITION is recorded as 51.1%.

With `O=C(O)c1cccnc1CN1CCCC1CCc1ccccc1` (configuration not stated), the INHIBITION was 51.2%.

`Cc1[nH]ccc1C(=O)N1CCN(C)C2(CCC(=O)N(C)CC2)C1` (configuration not stated): the INHIBITION turned out to be -2.39%.

With `Cc1ccc(CNc2ccc(N3CCC(CO)CC3)cn2)o1`, the INHIBITION is 14.1%.

Consider `Cc1noc(CN2CCC(Cc3ccc(F)cc3)CC2)n1`, for which the INHIBITION is recorded as 57.2%.

For `Nc1nnnn1NCc1cccc(Cl)c1Cl`, the INHIBITION is 61.5%.

Consider `COc1ccc(-c2csc3c2c(N)nc(=O)n3CCN(C)C)cc1`, for which the INHIBITION was determined as 50.8%.

Take `NC(=O)c1cnn2c1NCC(CNC1(c3ccccc3)CCC1)C2` (configuration not stated): the INHIBITION is 33.7%.

As to `CC(C)Cn1c(=O)[nH]c2cn(-c3ccc(F)cc3)c(=O)n21`, the INHIBITION is 11.4%.

As to `COCCCN1C(=O)CC[C@H]2CN(c3cc(C(N)=O)ccn3)CC[C@H]21`, the INHIBITION is 24.9%.

Take `Cc1noc(C)c1C(C)C(=O)N1CCCN(C)c2ccc(Cl)cc21` (configuration not stated): the INHIBITION is given as 33.1%.

As to `COc1cc(CNCC(O)c2cccc(F)c2)cc2c1OCO2` (configuration not stated), the INHIBITION is given as 44.1%.

Turning to `Cc1cc(-c2cc(N)c(=O)n(CC(=O)N3CCCC(C)C3)n2)c(C)o1` (configuration not stated), the INHIBITION amounted to 22.35%.

As for `CC(C)Nc1nc2c(cc1C(=O)NCC1CC1)CCN(S(C)(=O)=O)CC2`, the INHIBITION came to -39.1%.

Turning to `CN1CC(C(=O)NC2(c3cccc(F)c3)CCOCC2)CC1=O` (configuration not stated), the INHIBITION is -36%.

For `Oc1cccc(CNCC2CCCO2)c1` (configuration not stated), the INHIBITION was determined as 35.5%.

With `COc1ccc(NC(=O)c2ccccc2NCc2ncnn2C)cc1`, the INHIBITION stood at 47.4%.

On to `Cc1cc(CN2CCN(c3ccc4nncn4n3)C(C)C2)no1` (configuration not stated), for which the INHIBITION came out at 59%.

For `Cc1cnn(C2CN(Cc3nc(-c4ccccc4C)no3)C2)c1`, the INHIBITION was 89.5%.

For the compound `CC1(C(=O)NCc2ccsc2)CCOCC1`, the INHIBITION is 44.9%.

In the case of `Cc1ccc(NC2CCN(C(=O)c3cscn3)CC2)nn1`, the INHIBITION was -77.1%.

For the compound `Cc1ccsc1CNCC1CCCN1c1cccnn1` (configuration not stated), the INHIBITION is on record as -36.25%.

With `CCn1nc(C)c(C(C)Nc2cc(C3CCNCC3)nc(C)n2)c1C` (configuration not stated), the INHIBITION stood at -46.8%.

On to `CCN(CC)Cc1cc(=O)n2c(n1)CN(C(=O)c1ccnnc1)CCC2`, for which the INHIBITION was -20.2%.

In the case of `Cc1ccc(CCCC(=O)N2CCCC(CS(N)(=O)=O)C2)s1` (configuration not stated), the INHIBITION is 9.79%.

With `CNc1nc(CNC(=O)Nc2cccc(-n3ccc(C)n3)c2)cs1`, the INHIBITION is listed as 7.42%.

For `CCN(C)c1ncnc2c1CCN(C(=O)c1ccoc1C)CC2`, the INHIBITION worked out at -125%.

As for `CC(c1cc(O)nc(NC2CCCC2)n1)n1ncc2ccccc2c1=O` (configuration not stated), the INHIBITION was 4.8%.

Regarding `Cc1cc(C(=O)N2CCc3ncc(CN4CCOCC4)n3CC2)no1`, the INHIBITION is 35.8%.

`CCn1nc(C)c2nnn(CC(=O)Nc3cccc(C)c3)c(=O)c21`: the INHIBITION was 42.4%.

With `COc1cc(N2CCC3(CCN(Cc4cccnc4)C3=O)C2)ncn1` (configuration not stated), the INHIBITION was determined as 91%.

Take `COc1ccccc1N1CCC(NCc2c(C)noc2C)C1` (configuration not stated): the INHIBITION worked out at 1.94%.

As for `COCCc1noc(CN2CCCC2c2noc(C3CC3)n2)n1` (configuration not stated), the INHIBITION was found to be -14.1%.

For `O[C@@H]1CN(Cc2cccnc2)C[C@H]1Oc1ccccc1`, the INHIBITION stood at 26.8%.

On to `Fc1cc(CN2CCOC3(CCOCC3)C2)ccc1OC(F)F`, for which the INHIBITION was 86.7%.

On to `CC(=O)Nc1cc(C2CC2)nn1-c1nc(C)c(C)c(=O)[nH]1`, for which the INHIBITION is 72.4%.

As to `Cc1ccnc(NC(=O)c2[nH]nc(C(C)C)c2Br)c1`, the INHIBITION was 65%.

Consider `CCOc1ccc(CC(=O)N2CCN(c3nccn3CC)CC2)cc1`, for which the INHIBITION was determined as 49.1%.

As for `O=C(c1ccc(F)cc1)N1CCC2(CCCN2CC2CC2)CC1`, the INHIBITION is 26.6%.

For `Cc1ccnc(N2Cc3cnn(Cc4ccc(F)cc4)c3C2)n1`, the INHIBITION is on record as 39.1%.

On to `CC(C)(C)c1cnc(CN2CCC(NC(=O)Nc3ccccc3)CC2)o1`, for which the INHIBITION is reported as 39.4%.

Regarding `CCn1nc(C)cc1C(=O)N1C[C@@H]2C[C@@H](c3nc(C)cs3)O[C@@H]2C1`, the INHIBITION is reported as 15.6%.

For the compound `CCO[C@@H]1CCN(c2ccc(C)nn2)[C@@H]1Cc1cnn(C)c1`, the INHIBITION is listed as 24.8%.

For `c1ccc(CCN2CCCC2c2ccnc(Nc3cnccn3)n2)cc1` (configuration not stated), the INHIBITION is 25.8%.

With `Cc1ccc(N2CC[C@H]3CN(C(=O)c4ccn(C)n4)C[C@H]3C2)nn1`, the INHIBITION stood at 75.6%.

Take `c1cncc(-c2noc(CCNc3ncnc4c3CCNCC4)n2)c1`: the INHIBITION worked out at 19.4%.

With `CC(C)c1nnc(NC(=O)C2CSCN2C(=O)C2CCC2)s1` (configuration not stated), the INHIBITION was found to be 61.2%.

As to `COc1ccnc(CNc2nc(C)nc3ccsc23)c1`, the INHIBITION was 76.9%.

As to `O=C(CCCc1ccc(Cl)cc1)N1CCC(c2nnc[nH]2)CC1`, the INHIBITION is given as 20.9%.

As to `CCCc1cc(C(=O)NC(C)c2ccccc2)n(C)n1` (configuration not stated), the INHIBITION was found to be 8.7%.

For the compound `Cc1ccc(CNCC2Cn3nnc(-c4cccc(F)c4)c3CO2)o1` (configuration not stated), the INHIBITION was found to be 18.2%.

For the compound `CC(C)CNC(=O)c1nc2c(s1)CCN(C(=O)c1cccnc1)CC2`, the INHIBITION is recorded as -47.5%.

For the origin of these results see ChEMBL document CHEMBL4513216, “Probing the Open Global Health Chemical Diversity Library for Multistage-Active Starting Points for Next-Generation Antimalarials” (ACS Infect Dis, 2020).
